In PubChem BioAssay (EPA / NIEHS):
Values joined by “and” are separate entries in the source; they are usually repeats but may differ in a detail not shown here. Equal values may be shown once. Records with an inconclusive call do not appear. Where a structure was tested more than once in an assay, its records may differ in their call. Active and inactive are the calls of the source. Rule for the calls, unless noted: active = hit-call score of the fitted dose curve at least 0.9, where 1 is the maximum; inconclusive = response in the unintended direction; inactive = score below 0.9.

Columns and labels:
[1] = molecular target: Cellular tumor antigen p53 (Homo sapiens) (UniProt P04637); test: TOX21_p53_BLA_p2_ratio: Tox21 HCT-116 p53 Agonism Beta-lactamase Assay, Ratio, Phase 2 (AID 2283592)
Outline: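 Plated HCT116 p53-bla cells (4000/well) received compound after 5 h, then 16 h at 37C/5% CO2. CCF4-AM added, 2 h RT. Ratio of 460 to 530 nm emission taken as the p53 reporter signal.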

[2] = molecular target: Cellular tumor antigen p53 (Homo sapiens) (UniProt P04637); test: TOX21_p53_BLA_p3_ratio: Tox21 HCT-116 p53 Agonism Beta-lactamase Assay, Ratio, Phase 3 (AID 2283596)
Outline: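 Cells were seeded at 4000/well, rested 5 h at 37C, then dosed with DMSO compound solutions (217-fold dilution) for 16 h. CCF4-AM substrate was loaded for 2 h at room temperature, and the 460/530 nm emission ratio was fitted for gain of signal versus DMSO.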

[3] = TOX21_p53_BLA_p4_viability: Viability Assessment in the Tox21 HCT-116 p53 Agonism Beta-lactamase Assay, Phase 4 (AID 2283597);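 note: hits lower the luminescence signal meaning cytotoxicity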
Outline: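 Readout: ATP luminescence (CellTiter-Glo), measured 30 min after reagent addition at RT. The reagent followed a 2 h CCF4-AM incubation, and the cells had been exposed to compound for 16 h at 37C.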

[4] = molecular target: Cellular tumor antigen p53 (Homo sapiens) (UniProt P04637); test: TOX21_p53_BLA_p5_ratio: Tox21 HCT-116 p53 Agonism Beta-lactamase Assay, Ratio, Phase 5 (AID 2283599)
Outline: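 Beta-lactamase reporter ratio (blue 460 nm over green 530 nm, 405 nm excitation) after 2 h CCF4-AM loading, in HCT-116 cells exposed 16 h at 37 C to compounds pinned at 217-fold dilution. Increases relative to DMSO baseline scored.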

[5] = molecular target: Cellular tumor antigen p53 (Homo sapiens) (UniProt P04637); test: TOX21_p53_BLA_p4_ratio: Tox21 HCT-116 p53 Agonism Beta-lactamase Assay, Ratio, Phase 4 (AID 2283601)
Outline: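 Signal is the blue/green (460nm/530nm) ratio of cleaved versus uncleaved CCF4-AM substrate, read after 2 h substrate loading. Cells were HCT116 carrying the p53-responsive beta-lactamase reporter, dosed 16 h at 37C, 5% CO2; CellTiter-Glo measured in parallel.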

[6] = TOX21_p53_BLA_p3_viability: Viability Assessment in the Tox21 HCT-116 p53 Agonism Beta-lactamase Assay, Phase 3 (AID 2283593);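 note: cells exposed to compound for 16 h before reading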
Outline: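 Cellular ATP was quantified by CellTiter-Glo luminescence, read after 30 min at room temperature. Beforehand, HCT116 cells (4000/well) received compound 5 h post-seeding, 217-fold diluted from DMSO, then incubated 16 h at 37C.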

[7] = TOX21_p53_BLA_p5_viability: Viability Assessment in the Tox21 HCT-116 p53 Agonism Beta-lactamase Assay, Phase 5 (AID 2283600)
Outline: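 Workflow: seed 4000 cells per well, wait 5 h, add compounds (DMSO, 217-fold dilution), incubate 16 h, load CCF4-AM 2 h, add CellTiter-Glo, read luminescence after 30 min.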

[8] = CCTE_Shafer_MEA_dev_per_burst_spike_percent: CCTE's Neural Network Formation Assay for Percent of Spikes in a Burst, Shafer Lab (AID 2284032; active = hit-call score of the fitted dose curve at least 0.9, where 1 is the maximum; inactive = score below 0.9;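 note: fitted as a decrease in burst spike percentage below DMSO baseline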)
Outline: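 Value is trapezoidal AUC over recordings on days 5, 7, 9 and 12 of the well-mean fraction of spikes falling in single-electrode bursts; rat cortical cultures exposed continuously from plating, treatment renewed DIV 5 and 9, fitted downward against DMSO.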

[9] = CCTE_Shafer_MEA_dev_active_electrodes_number: CCTE's Neural Network Formation Assay for Number of Active Electrodes, Shafer Lab (AID 2284040);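 note: potency for loss of active electrodes versus DMSO so lower counts are hits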
Outline: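 Counts electrodes per well firing at least 5 spikes/min, recorded on days 5, 7, 9 and 12 in rat cortical cultures dosed continuously from plating (treatment refreshed DIV 5, 9). Value is the area under the curve over recordings, fitted downward relative to DMSO.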

[10] = CCTE_Shafer_MEA_dev_burst_rate: CCTE's Neural Network Formation Assay for Burst Rate, Shafer Lab (AID 2284042; active = hit-call score of the fitted dose curve at least 0.9, where 1 is the maximum; inactive = score below 0.9;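 note: potency for loss of burst rate below DMSO control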)
Outline: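 Primary rat cortical neurons on PEI-coated 48-well MEA plates (laminin added with cells at plating) (16 electrodes/well), exposed from plating to day 12, dosing renewed at DIV 5 and 9. Burst rate averaged over active electrodes, recorded DIV 5, 7, 9, 12, summarized as AUC; loss versus DMSO.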

[11] = CCTE_Shafer_MEA_dev_bursting_electrodes_number: CCTE's Neural Network Formation Assay for Number of Bursting Electrodes, Shafer Lab (AID 2284043);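 note: potency is for loss of bursting electrodes relative to DMSO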
Outline: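 Number of electrodes reaching ≥1 burst every 2 min was recorded at DIV 5, 7, 9 and 12 and collapsed as trapezoidal area under the curve. Cultures were rat cortical neurons on MEA plates, dosed continuously from plating with medium and treatment refreshed on DIV 5 and 9.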

[12] = CCTE_Shafer_MEA_dev_burst_duration_mean: CCTE's Neural Network Formation Assay for Mean Burst Duration, Shafer Lab (AID 2284045; active = hit-call score of the fitted dose curve at least 0.9, where 1 is the maximum; inactive = score below 0.9;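 note: curve fitted for loss meaning shorter burst duration than DMSO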)
Outline: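 Mean single-electrode burst duration (first to last spike), averaged over bursting electrodes per well, then integrated as area-under-curve across recordings at days 5, 7, 9 and 12. Rat cortical cultures on MEAs, compound present from plating, refreshed at feeds.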

[13] = CCTE_Shafer_MEA_dev_interburst_interval_mean: CCTE's Neural Network Formation Assay for Mean Interburst Interval, Shafer Lab (AID 2284046; active = hit-call score of the fitted dose curve at least 0.9, where 1 is the maximum; inactive = score below 0.9;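 note: well-mean interburst interval of bursting electrodes as AUC over four recording days; curve fitted for decrease in interburst interval relative to DMSO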)
Outline: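 Recordings on days 5, 7, 9 and 12 give well-mean interburst interval across actively bursting electrodes, summarized as area under the curve. Cultures: rat cortical neurons, continuous exposure from day 0, compound renewed at feeds; decrease analyzed versus DMSO.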

[14] = CCTE_Shafer_MEA_dev_inter_network_spike_interval_mean: CCTE's Neural Network Formation Assay for Mean Inter-network Spike Interval, Shafer Lab (AID 2284047; active = hit-call score of the fitted dose curve at least 0.9, where 1 is the maximum; inactive = score below 0.9;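 note: potency for a decrease in mean inter-network spike interval below DMSO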)
Outline: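 Primary rat cortical neurons on 16-electrode MEA wells, exposed from plating day 0 through DIV 12, compound renewed at DIV 5 and 9 media changes. Mean interval between network-spike peaks recorded DIV 5, 7, 9, 12; collapsed as trapezoidal AUC, fitted downward versus DMSO.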

[15] = CCTE_Shafer_MEA_dev_network_spike_number: CCTE's Neural Network Formation Assay for Number of Network Spikes, Shafer Lab (AID 2284048; active = hit-call score of the fitted dose curve at least 0.9, where 1 is the maximum; inactive = score below 0.9;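 note: synchronized bursts across electrodes counted on days 5 7 9 12 and integrated as AUC; fit as a loss of signal meaning fewer network spikes than DMSO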)
Outline: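 Number of network spikes (coordinated firing across electrodes) recorded on days 5, 7, 9 and 12 and summarised as area under the curve. Rat cortical cultures on MEA, continuous compound exposure with full medium/treatment exchange at DIV 5 and 9.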

[16] = CCTE_Shafer_MEA_dev_network_spike_peak: CCTE's Neural Network Formation Assay for Mean Number of Electrodes in Network Spike, Shafer Lab (AID 2284049; active = hit-call score of the fitted dose curve at least 0.9, where 1 is the maximum; inactive = score below 0.9;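 note: fitted for loss of signal meaning fewer electrodes in network spikes than DMSO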)
Outline: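 Rat cortical primary culture, 1.5 x 10^5 cells/well, 48-well MEA (16 electrodes/well). Dosing day 0 through DIV 12, full media/compound exchange DIV 5, 9. AxIS adaptive spike detection; AUC over days 5/7/9/12; loss-of-signal vs DMSO.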

[17] = CCTE_Shafer_MEA_dev_spike_duration_mean: CCTE's Neural Network Formation Assay for Mean Spike Duration, Shafer Lab (AID 2284051; active = hit-call score of the fitted dose curve at least 0.9, where 1 is the maximum; inactive = score below 0.9;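 note: mean network spike duration pooled as area under curve over DIV 5 to 12 recordings; potency for a decrease in mean network spike duration versus DMSO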)
Outline: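 Primary rat cortical neurons on 16-electrode MEA wells (PEI-coated, laminin in plating drop), exposed from plating through DIV 12 with compound renewed at DIV 5 and 9. Mean network-spike duration recorded DIV 5, 7, 9, 12; trapezoidal AUC across days, DMSO baseline.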

[18] = CCTE_Shafer_MEA_dev_network_spike_duration_std: CCTE's Neural Network Formation Assay for Standard Deviation of Network Spike Duration, Shafer Lab (AID 2284052; active = hit-call score of the fitted dose curve at least 0.9, where 1 is the maximum; inactive = score below 0.9;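 note: hits are decreases in network spike duration SD versus DMSO vehicle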)
Outline: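 Primary rat cortical neurons on PEI-coated 16-electrode MEA wells, exposed from plating day 0 through day 12 with compound renewed at DIV 5 and 9. Network spike duration SD recorded on days 5, 7, 9, 12, collapsed as trapezoidal AUC; loss-of-signal fit versus DMSO.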

[19] = CCTE_Shafer_MEA_dev_per_network_spike_spike_number_mean: CCTE's Neural Network Formation Assay for Mean Number of Spikes in a Network Spike, Shafer Lab (AID 2284053; active = hit-call score of the fitted dose curve at least 0.9, where 1 is the maximum; inactive = score below 0.9;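 note: fitted as decrease in spikes per network spike relative to DMSO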)
Outline: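 Primary rat cortical neurons on 48-well, 16-electrode MEA plates were exposed from plating to DIV 12, with dosing renewed on DIV 5 and 9. Spikes per network spike (0.05 s peak window) were recorded on DIV 5, 7, 9 and 12 and collapsed as trapezoidal AUC versus DMSO.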

[20] = CCTE_Shafer_MEA_dev_per_network_spike_spike_percent: CCTE's Neural Network Formation Assay for Percent of Spikes in a Network Spike, Shafer Lab (AID 2284054; active = hit-call score of the fitted dose curve at least 0.9, where 1 is the maximum; inactive = score below 0.9)
Outline: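 Metric: fraction of spikes falling in a 0.05 s window at network-spike peaks. Recordings were made on days 5, 7, 9 and 12 and collapsed by trapezoidal AUC. Cultures were rat cortical neurons on MEA plates, dosed continuously from plating, re-dosed at media changes.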

[21] = CCTE_Shafer_MEA_dev_LDH: CCTE's Lactate Dehydrogenase Assay for Cytotoxicity in the Neural Network Formation Assay, Shafer Lab (AID 2284068);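 note: exposure for twelve days from plating with re-dosing on DIV 5 and 9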
Outline: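 Primary rat cortical neurons were plated on PEI/laminin MEA plates and exposed from day 0 for twelve days, with compound renewed at DIV 5 and 9. Cytotoxicity was determined by spectrophotometric LDH assay relative to DMSO.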

[22] = CCTE_Shafer_MEA_dev_AB: CCTE's Alamar Blue Assay for Cytotoxicity in the Neural Network Formation Assay, Shafer Lab (AID 2284083);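 note: twelve days of exposure from plating with re-dosing on DIV 5 and 9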
Outline: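 Primary rat cortical neurons on PEI-coated 48-well MEA plates, 1.5 x 10^5 cells/well in laminin drop; compound exposure from day 0 of plating for twelve days, renewed at medium changes on DIV 5 and 9. Viability read as resazurin reduction by fluorescence, relative to DMSO.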

[23] = CCTE_Shafer_MEA_dev_mutual_information_norm: CCTE's Neural Network Formation Assay for Mutual Information Normalization, Shafer Lab (AID 2284091; active = hit-call score of the fitted dose curve at least 0.9, where 1 is the maximum; inactive = score below 0.9;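 note: mutual information between electrodes summarised as area under curve across four recording days; potency is for a decrease in mutual information relative to DMSO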)
Outline: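 Shared information across electrodes, tracked on days 5, 7, 9 and 12 of network development and collapsed as trapezoidal area under the curve. Rat cortical cultures were treated continuously from plating, with treatment renewed at feeds on DIV 5 and 9; DMSO baseline, negative-direction fit.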

[24] = CCTE_Shafer_MEA_dev_correlation_coefficient_mean: CCTE's Neural Network Formation Assay for Mean Correlation Coefficient, Shafer Lab (AID 2284093; active = hit-call score of the fitted dose curve at least 0.9, where 1 is the maximum; inactive = score below 0.9;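 note: well mean pairwise spike train correlation integrated as AUC over recording days 5 to 12; potency fitted for loss of correlation relative to DMSO vehicle wells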)
Outline: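 Spontaneous activity recorded on days 5, 7, 9 and 12 post-plating; pairwise spike correlations are averaged across active electrodes and collapsed to an area-under-curve. Rat cortical cultures are dosed from plating through 12 days, with compound renewed at media changes.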

Measured: AC50

Chain of Cellular tumor antigen p53 (Homo sapiens) (P04637 whole entry, looked up): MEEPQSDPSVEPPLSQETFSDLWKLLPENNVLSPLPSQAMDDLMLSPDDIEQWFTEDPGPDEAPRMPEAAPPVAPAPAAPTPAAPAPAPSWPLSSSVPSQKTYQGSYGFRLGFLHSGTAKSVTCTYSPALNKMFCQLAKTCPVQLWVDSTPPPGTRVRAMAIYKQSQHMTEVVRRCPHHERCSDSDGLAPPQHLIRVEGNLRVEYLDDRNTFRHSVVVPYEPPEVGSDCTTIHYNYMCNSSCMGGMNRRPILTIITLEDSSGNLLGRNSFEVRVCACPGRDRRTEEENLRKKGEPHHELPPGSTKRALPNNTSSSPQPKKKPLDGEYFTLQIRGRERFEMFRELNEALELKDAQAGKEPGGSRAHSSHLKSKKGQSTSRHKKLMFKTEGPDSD

NC(=O)c1ncn([C@@H]2O[C@H](CO)[C@@H](O)[C@H]2O)n1
inactive: [3] | [4]
active: [1] 32.2 µM and 20.3 µM | [2] 17 µM | [4] 45.7 µM | [5] 15.6 µM

COC(=O)C[C@](O)(CCCC(C)(C)O)C(=O)O[C@@H]1C(OC)=CC23CCCN2CCc2cc4c(cc2[C@H]13)OCO4 (some centres undefined)
inactive: [6] | [4] | [7]
active: [3] 0.014 µM | [4] 0.0379 µM

O=Cc1ccc(Cl)cc1
inactive: [1] | [2] | [4] | [7] | [5]

C=COCC(C)C
inactive: [6] | [2]

Cc1cccc2c1cc1ccc3cccc4ccc2c1c34
inactive: [6] | [3]
active: [2] 2.77 µM | [4] 2.33 µM | [5] 0.44 µM

O=S(=O)(O)CCO
inactive: [1] | [2] | [3] | [7] | [5]

NS(=O)(=O)c1cc(Cl)c(Cl)c(S(N)(=O)=O)c1
inactive: [1] | [2] | [4] | [7]

CC(CCC(=O)O)C(=O)O (centres undefined)
inactive: [1] | [2] | [3] | [4] | [5]

COc1ccc2cc3[n+](cc2c1OC)CCc1cc2c(cc1-3)OCO2
active: [6] 41.2 µM | [3] 28.5 µM | [4] 66.7 µM | [5] 53.1 µM | [8] 145 nM | [9] 161 nM | [10] 92.8 nM | [11] 130 nM | [12] 291 nM | [13] 287 nM | [14] 236 nM | [15] 79.8 nM | [16] 156 nM | [17] 130 nM | [18] 97.4 nM | [19] 109 nM | [20] 117 nM | [21] 88.1 nM | [22] 450 nM | [23] 92.6 nM | [24] 106 nM
inactive: [6] | [2] | [3] | [4] | [7] | [5]
